# PMC7862700, “An all-to-all approach to the identification of sequence-specific readers for epigenetic DNA modifications on cytosine”
# How the values were obtained:
# Test in all cases: DAPPL (digital affinity profiling via proximity ligation, sequencing); 10 mM Tris-HCl pH 7.5, 50 mM NaCl, 1 mM DTT, 4% glycerol, room temperature, 30 min; GST-TFs on glutathione beads, 16-mer random dsDNA library, 0.1% formaldehyde crosslink after washing; high values mean tight binding
# FLI1 = biological target: T1, FLI1 (Homo sapiens, UniProt Q01543 1-452); settings: protein: recombinant; tags: N-terminal GST; dsDNA, one strand shown
# T1 sequence: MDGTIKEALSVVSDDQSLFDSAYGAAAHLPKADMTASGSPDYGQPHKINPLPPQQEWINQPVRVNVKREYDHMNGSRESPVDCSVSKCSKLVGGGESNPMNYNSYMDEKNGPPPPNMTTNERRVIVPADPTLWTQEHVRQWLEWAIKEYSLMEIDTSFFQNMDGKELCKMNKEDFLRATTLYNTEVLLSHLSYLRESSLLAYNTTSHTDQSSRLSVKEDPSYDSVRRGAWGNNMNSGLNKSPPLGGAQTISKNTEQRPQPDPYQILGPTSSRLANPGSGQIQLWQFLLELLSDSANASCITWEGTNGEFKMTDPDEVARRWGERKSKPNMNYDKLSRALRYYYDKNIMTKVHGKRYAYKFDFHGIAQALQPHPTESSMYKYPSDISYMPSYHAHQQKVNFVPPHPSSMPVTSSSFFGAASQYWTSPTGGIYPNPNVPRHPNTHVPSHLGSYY
# Method in brief: (§1)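 GST fusions of human transcription factors were expressed in yeast and captured with glutathione beads. Once given DNA barcodes and pooled alongside a tag-only sample, they were incubated for 30 min at room temperature with 200 nmole of a random double-stranded 16-mer DNA library in Tris/NaCl/DTT/glycerol buffer, then washed, crosslinked (0.1% formaldehyde), proximity-ligated, PCR-amplified and sequenced on an Illumina NextSeq500. The binding signal of each hexamer is its read frequency for a factor divided by its frequency for the tag-only sample.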
# ELK1 = biological target: T2, ELK1 (Homo sapiens, UniProt P19419 1-428); settings: protein: recombinant; tags: N-terminal GST; dsDNA, one strand shown
# T2 sequence: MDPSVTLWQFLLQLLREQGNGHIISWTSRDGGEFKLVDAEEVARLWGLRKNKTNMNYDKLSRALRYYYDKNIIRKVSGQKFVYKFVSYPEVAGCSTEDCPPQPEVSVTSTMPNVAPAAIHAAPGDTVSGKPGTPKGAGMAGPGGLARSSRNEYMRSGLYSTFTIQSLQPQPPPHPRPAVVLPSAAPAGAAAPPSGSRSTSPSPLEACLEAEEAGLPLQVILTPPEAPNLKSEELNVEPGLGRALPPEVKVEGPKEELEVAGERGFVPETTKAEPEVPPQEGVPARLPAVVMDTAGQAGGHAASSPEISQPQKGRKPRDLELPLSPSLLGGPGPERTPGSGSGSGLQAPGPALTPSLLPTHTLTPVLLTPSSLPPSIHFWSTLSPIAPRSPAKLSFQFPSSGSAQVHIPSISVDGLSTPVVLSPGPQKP
# Method in brief: as §1
# GABPA = biological target: T3, GABPA (Homo sapiens, UniProt Q06546 1-454); settings: protein: recombinant; tags: N-terminal GST; dsDNA, one strand shown
# T3 sequence: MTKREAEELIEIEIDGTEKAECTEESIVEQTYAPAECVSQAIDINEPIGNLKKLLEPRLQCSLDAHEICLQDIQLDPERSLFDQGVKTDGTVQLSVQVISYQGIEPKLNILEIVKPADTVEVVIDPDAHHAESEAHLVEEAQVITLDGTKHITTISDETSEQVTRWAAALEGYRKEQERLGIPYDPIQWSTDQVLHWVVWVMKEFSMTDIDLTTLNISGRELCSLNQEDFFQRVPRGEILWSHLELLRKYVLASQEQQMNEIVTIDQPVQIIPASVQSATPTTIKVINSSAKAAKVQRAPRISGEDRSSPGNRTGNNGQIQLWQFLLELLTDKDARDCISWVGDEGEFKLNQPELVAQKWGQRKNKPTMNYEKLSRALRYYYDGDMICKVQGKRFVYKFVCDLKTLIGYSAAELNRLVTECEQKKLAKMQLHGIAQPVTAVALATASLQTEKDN
# Method in brief: as §1
# ERG = biological target: T4, ERG (Homo sapiens, UniProt P11308 1-479); settings: protein: recombinant; tags: N-terminal GST; dsDNA, one strand shown
# T4 sequence: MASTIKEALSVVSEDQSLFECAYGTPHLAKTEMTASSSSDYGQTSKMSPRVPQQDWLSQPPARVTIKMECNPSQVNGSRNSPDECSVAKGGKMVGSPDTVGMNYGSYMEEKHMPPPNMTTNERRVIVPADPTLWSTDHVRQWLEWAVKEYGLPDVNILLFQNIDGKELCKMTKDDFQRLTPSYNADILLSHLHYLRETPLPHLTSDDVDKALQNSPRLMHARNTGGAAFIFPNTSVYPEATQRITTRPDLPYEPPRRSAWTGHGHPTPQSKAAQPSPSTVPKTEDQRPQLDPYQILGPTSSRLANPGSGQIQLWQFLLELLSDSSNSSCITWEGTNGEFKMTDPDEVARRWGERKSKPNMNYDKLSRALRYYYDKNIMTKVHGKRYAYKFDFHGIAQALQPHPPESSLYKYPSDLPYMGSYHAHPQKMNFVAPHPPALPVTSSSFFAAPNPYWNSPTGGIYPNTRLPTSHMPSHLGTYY
# Method in brief: as §1
# ELF1 = ELF1 (Homo sapiens, UniProt P32519 1-619); settings: protein: recombinant; tags: N-terminal GST; dsDNA, one strand shown
# Sequence of ELF1 (P32519 whole entry): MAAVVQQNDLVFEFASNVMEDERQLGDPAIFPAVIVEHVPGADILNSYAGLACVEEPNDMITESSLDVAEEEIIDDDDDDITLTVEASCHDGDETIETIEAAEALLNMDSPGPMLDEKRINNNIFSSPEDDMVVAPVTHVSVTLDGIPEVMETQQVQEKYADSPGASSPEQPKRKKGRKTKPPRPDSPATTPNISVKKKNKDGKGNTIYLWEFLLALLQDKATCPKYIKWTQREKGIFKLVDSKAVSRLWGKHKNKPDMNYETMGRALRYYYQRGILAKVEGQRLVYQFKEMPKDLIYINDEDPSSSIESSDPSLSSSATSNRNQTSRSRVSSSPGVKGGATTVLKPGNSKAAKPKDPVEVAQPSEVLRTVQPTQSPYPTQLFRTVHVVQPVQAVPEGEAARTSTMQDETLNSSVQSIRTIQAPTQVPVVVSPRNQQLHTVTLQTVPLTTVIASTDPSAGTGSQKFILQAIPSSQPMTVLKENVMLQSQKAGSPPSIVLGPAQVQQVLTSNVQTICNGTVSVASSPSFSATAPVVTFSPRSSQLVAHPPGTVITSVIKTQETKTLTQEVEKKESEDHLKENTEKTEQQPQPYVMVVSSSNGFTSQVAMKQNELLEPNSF
# Method in brief: as §1
# EHF = biological target: T5, EHF (Homo sapiens, UniProt Q9NZC4 1-300); settings: protein: recombinant; tags: N-terminal GST; dsDNA, one strand shown
# T5 sequence: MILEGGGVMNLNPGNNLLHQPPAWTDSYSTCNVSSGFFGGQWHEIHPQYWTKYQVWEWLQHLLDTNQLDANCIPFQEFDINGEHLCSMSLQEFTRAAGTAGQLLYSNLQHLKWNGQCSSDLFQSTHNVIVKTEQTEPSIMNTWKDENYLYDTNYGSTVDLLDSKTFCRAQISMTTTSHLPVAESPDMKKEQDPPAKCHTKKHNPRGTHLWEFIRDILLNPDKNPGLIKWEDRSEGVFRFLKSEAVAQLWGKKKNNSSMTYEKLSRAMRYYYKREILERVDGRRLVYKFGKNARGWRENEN
# Method in brief: as §1
# SPI1 = SPI1 (Homo sapiens, UniProt P17947 1-270); settings: protein: recombinant; tags: N-terminal GST; dsDNA, one strand shown
# Method in brief: as §1
# SPIB = SPIB (Homo sapiens, UniProt Q01892 1-262); settings: protein: recombinant; tags: N-terminal GST; dsDNA, one strand shown
# Sequence of SPIB (Q01892 whole entry): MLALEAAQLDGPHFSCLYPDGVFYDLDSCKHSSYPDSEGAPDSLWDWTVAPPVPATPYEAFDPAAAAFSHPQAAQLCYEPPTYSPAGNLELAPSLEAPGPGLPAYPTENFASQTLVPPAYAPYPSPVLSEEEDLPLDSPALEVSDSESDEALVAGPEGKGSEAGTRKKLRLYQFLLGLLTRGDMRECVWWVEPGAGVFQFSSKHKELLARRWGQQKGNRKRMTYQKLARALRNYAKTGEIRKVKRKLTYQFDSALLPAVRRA
# Method in brief: as §1
# ELK3 = biological target: T6, ELK3 (Homo sapiens, UniProt P41970 1-407); settings: protein: recombinant; tags: N-terminal GST; dsDNA, one strand shown
# T6 sequence: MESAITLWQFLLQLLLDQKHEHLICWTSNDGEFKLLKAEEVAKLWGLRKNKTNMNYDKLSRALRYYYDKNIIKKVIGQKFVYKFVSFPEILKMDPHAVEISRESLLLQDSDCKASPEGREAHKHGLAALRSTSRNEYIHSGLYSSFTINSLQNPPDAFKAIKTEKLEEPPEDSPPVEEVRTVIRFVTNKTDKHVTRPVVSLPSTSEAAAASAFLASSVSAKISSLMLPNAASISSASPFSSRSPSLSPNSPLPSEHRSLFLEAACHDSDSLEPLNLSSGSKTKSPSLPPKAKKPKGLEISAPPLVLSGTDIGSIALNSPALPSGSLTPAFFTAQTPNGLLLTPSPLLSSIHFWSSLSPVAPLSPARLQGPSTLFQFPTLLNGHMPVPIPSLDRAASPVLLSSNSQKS
# Method in brief: as §1
# FEV = biological target: T7, FEV (Homo sapiens, UniProt Q99581 1-238); settings: protein: recombinant; tags: N-terminal GST; dsDNA, one strand shown
# T7 sequence: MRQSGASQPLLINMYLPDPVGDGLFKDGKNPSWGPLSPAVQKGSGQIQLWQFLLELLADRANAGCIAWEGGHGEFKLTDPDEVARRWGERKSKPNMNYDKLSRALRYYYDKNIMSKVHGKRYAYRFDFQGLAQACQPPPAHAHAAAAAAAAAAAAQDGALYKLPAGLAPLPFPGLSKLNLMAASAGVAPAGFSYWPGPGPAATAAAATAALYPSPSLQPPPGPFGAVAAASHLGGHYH
# Method in brief: as §1
# ETV5 = ETV5 (Homo sapiens, UniProt P41161 1-510); settings: protein: recombinant; tags: N-terminal GST; dsDNA, one strand shown
# Sequence of ETV5 (P41161 whole entry): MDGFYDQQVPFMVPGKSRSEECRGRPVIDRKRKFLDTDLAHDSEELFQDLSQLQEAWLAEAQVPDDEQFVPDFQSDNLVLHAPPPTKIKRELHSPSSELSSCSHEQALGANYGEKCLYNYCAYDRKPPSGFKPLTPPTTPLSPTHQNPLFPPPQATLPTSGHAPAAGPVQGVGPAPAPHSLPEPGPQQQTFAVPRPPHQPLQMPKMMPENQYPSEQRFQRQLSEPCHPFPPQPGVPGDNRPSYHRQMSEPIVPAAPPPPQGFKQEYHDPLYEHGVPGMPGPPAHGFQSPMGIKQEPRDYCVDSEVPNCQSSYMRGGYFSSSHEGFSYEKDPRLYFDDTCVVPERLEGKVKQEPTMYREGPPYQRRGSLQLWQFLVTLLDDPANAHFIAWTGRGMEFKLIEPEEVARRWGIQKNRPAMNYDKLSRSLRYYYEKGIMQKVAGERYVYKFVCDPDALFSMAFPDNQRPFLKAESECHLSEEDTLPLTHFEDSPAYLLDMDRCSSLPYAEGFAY
# Method in brief: as §1
# HSF1 = HSF1 (Homo sapiens, UniProt Q00613 1-529); settings: protein: recombinant; tags: N-terminal GST; chain copies: 3; dsDNA, one strand shown
# Sequence of HSF1 (Q00613 whole entry): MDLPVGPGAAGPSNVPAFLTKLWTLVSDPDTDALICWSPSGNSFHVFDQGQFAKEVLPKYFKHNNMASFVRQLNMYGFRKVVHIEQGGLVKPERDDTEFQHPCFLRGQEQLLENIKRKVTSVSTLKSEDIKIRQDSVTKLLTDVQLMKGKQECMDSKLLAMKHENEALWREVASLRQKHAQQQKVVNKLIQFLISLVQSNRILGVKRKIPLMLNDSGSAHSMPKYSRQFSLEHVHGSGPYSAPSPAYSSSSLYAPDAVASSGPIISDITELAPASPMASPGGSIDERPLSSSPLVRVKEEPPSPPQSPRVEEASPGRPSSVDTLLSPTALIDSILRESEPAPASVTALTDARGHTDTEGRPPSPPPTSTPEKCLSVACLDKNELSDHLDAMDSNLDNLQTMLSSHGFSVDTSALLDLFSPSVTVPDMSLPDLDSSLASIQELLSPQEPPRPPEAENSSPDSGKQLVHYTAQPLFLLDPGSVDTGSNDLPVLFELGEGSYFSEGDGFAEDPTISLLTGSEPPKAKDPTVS
# Method in brief: as §1
# SPIC = biological target: T8, SPIC (Homo sapiens, UniProt Q8N5J4 1-248); settings: protein: recombinant; tags: N-terminal GST; dsDNA, one strand shown
# T8 sequence: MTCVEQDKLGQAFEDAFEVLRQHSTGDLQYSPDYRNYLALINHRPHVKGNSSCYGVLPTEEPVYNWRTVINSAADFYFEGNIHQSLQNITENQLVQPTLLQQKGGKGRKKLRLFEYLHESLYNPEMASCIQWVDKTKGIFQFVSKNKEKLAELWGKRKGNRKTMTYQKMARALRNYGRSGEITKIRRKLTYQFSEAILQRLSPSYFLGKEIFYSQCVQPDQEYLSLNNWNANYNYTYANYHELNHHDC
# Method in brief: as §1
# ELF4 = ELF4 (Homo sapiens, UniProt Q99607 1-663); settings: protein: recombinant; tags: N-terminal GST; dsDNA, one strand shown
# Sequence of ELF4 (Q99607 whole entry): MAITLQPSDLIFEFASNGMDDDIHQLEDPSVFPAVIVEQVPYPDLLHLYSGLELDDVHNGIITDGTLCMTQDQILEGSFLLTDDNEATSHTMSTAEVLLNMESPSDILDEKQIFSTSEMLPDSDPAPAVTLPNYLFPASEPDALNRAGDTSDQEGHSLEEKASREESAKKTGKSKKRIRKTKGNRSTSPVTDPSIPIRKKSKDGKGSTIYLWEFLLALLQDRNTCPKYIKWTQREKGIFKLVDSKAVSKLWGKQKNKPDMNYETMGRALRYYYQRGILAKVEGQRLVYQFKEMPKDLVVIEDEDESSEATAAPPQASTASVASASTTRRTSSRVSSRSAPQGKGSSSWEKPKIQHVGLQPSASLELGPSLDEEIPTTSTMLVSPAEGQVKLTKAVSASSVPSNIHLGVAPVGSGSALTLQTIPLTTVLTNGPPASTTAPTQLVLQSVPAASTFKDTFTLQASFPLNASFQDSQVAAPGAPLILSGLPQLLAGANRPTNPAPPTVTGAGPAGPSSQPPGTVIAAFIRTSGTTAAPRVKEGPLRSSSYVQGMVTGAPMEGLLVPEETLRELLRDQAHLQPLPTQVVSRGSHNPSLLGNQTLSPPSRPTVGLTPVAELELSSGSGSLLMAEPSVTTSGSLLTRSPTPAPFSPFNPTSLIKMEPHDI
# Method in brief: as §1
# ELK4 = biological target: T9, ELK4 (Homo sapiens, UniProt P28324-2 1-405); settings: protein: recombinant; tags: N-terminal GST; dsDNA, one strand shown
# T9 sequence: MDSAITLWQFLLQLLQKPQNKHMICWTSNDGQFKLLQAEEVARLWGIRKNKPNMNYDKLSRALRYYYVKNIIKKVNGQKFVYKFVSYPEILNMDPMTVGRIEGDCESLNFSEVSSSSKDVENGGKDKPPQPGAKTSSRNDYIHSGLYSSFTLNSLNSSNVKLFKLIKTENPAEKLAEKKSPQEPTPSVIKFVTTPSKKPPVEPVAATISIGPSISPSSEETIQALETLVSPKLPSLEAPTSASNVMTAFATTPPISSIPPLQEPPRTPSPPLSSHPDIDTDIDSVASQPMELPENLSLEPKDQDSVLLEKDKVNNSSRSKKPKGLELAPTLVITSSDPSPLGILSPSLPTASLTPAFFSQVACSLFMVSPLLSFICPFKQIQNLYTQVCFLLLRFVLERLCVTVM
# Method in brief: as §1
# ETV2 = biological target: T10, ETV2 (Homo sapiens, UniProt O00321 1-342); settings: protein: recombinant; tags: N-terminal GST; dsDNA, one strand shown
# T10 sequence: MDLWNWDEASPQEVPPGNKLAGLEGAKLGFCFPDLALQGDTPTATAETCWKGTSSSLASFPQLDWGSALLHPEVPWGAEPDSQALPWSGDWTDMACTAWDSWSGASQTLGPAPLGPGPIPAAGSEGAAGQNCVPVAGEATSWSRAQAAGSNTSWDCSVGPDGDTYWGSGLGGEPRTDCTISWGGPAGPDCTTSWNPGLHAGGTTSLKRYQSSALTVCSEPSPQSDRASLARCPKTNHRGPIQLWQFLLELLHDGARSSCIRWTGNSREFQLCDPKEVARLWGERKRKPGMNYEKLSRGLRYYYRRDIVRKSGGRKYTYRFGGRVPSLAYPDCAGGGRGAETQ
# Method in brief: as §1
# ELF3 = biological target: T11, ELF3 (Homo sapiens, UniProt P78545 1-371); settings: protein: recombinant; tags: N-terminal GST; dsDNA, one strand shown
# T11 sequence: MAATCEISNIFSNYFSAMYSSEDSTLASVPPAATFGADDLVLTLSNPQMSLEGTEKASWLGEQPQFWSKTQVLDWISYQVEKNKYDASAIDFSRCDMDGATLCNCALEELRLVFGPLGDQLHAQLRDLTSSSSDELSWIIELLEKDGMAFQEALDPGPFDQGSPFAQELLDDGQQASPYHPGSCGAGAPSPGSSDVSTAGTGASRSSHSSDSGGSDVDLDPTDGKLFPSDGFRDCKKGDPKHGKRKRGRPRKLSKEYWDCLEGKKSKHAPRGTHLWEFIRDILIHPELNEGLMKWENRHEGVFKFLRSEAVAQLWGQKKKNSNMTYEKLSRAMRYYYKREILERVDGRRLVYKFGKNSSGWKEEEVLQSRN
# Method in brief: as §1
# CRX = CRX (Homo sapiens, UniProt O43186 1-299); settings: protein: recombinant; tags: N-terminal GST; dsDNA, one strand shown
# Sequence of CRX (O43186 whole entry): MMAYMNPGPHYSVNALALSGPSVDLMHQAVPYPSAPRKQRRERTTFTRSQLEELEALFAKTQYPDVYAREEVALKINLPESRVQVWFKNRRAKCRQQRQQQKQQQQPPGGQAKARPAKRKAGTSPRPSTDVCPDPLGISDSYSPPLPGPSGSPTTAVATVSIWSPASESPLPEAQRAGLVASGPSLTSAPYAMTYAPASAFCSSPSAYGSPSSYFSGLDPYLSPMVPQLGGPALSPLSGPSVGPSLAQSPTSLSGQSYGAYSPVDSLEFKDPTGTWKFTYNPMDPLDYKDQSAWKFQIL
# Method in brief: as §1
# ETV1 = ETV1 (Homo sapiens, UniProt P50549 1-477); settings: protein: recombinant; tags: N-terminal GST; dsDNA, one strand shown
# Sequence of ETV1 (P50549 whole entry): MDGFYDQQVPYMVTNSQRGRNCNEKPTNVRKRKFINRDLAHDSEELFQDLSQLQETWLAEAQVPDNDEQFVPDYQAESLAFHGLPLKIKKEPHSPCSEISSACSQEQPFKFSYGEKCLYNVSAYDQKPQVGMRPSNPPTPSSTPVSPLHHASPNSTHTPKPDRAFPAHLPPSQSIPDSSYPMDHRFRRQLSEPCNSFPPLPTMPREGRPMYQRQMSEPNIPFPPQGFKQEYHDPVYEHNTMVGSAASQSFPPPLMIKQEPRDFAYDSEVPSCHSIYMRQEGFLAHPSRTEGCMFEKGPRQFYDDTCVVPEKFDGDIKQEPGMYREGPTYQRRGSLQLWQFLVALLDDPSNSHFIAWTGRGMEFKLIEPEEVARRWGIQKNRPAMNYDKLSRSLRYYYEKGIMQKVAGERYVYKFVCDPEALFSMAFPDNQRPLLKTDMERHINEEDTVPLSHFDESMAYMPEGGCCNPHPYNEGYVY
# Method in brief: as §1
sequence,measurement,setting,value
AACTAG,binding signal,FLI1,"1.06 fold enrichment (6-mer frequency, TF over GST control)"
same,binding signal,ELK1,"1.15 fold enrichment (6-mer frequency, TF over GST control)"
same,binding signal,GABPA,"1.22 fold enrichment (6-mer frequency, TF over GST control)"
same,binding signal,ERG,"1.21 fold enrichment (6-mer frequency, TF over GST control)"
same,binding signal,ELF1,"1.16 fold enrichment (6-mer frequency, TF over GST control)"
same,binding signal,EHF,"1.12 fold enrichment (6-mer frequency, TF over GST control)"
same,binding signal,SPI1,"1.11 fold enrichment (6-mer frequency, TF over GST control)"
same,binding signal,SPIB,"1.07 fold enrichment (6-mer frequency, TF over GST control)"
same,binding signal,ELK3,"1.11 fold enrichment (6-mer frequency, TF over GST control)"
same,binding signal,FEV,"1.14 fold enrichment (6-mer frequency, TF over GST control)"
same,binding signal,ETV5,"1.15 fold enrichment (6-mer frequency, TF over GST control)"
same,binding signal,HSF1,"1.37 fold enrichment (6-mer frequency, TF over GST control)"
same,binding signal,SPIC,"1.2 fold enrichment (6-mer frequency, TF over GST control)"
same,binding signal,ELF4,"1.19 fold enrichment (6-mer frequency, TF over GST control)"
same,binding signal,ELK4,"1.02 fold enrichment (6-mer frequency, TF over GST control)"
same,binding signal,ETV2,"1.35 fold enrichment (6-mer frequency, TF over GST control)"
same,binding signal,ELF3,"1.1 fold enrichment (6-mer frequency, TF over GST control)"
same,binding signal,CRX,"1.11 fold enrichment (6-mer frequency, TF over GST control)"
same,binding signal,ETV1,"1.15 fold enrichment (6-mer frequency, TF over GST control)"
